Data on 39 compounds can be found in PubChem BioAssay (Tox21).

Each structure is given as a SMILES string. Where “and” joins values, the source holds several entries; their conditions need not be identical. Identical values can stand only once. Records with an inconclusive call do not appear. Calls of active or inactive are those of the source. Calls follow the shape of the dose curve; as a rule, active = well fitted cell-killing curve with a large enough effect in the repeat runs; inconclusive = weak or mixed curves, or effect the other way; inactive = no such curve, though single readings can be large or run the other way.
% is scaled to controls: 0 for no effect and ±100 for the full control effect; potency is read from the fitted curve at half-maximal effect.

A short description of this assay: qHTS assay to identify small molecule antagonists of the thyroid receptor (TR) signaling pathway - cell viability counter screen (AID 743064). Also: nearly all actives have a fitted effect of over 50% in size. The settings on record: GH3.TRE-Luc viability, CellTiter-Fluor, 24 h; series mostly up to 70.3 µM; activity change, negative = cytotoxic: at the top concentration. Put shortly: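 GH3.TRE-Luc rat pituitary cells dosed after 4 hr plating, co-stimulated with T3 at 1 nM final, incubated 23.5 h at 37 C. Viability measured in the same wells by CellTiter-Fluor fluorescence after 30 min further at 37 C.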
On the technique in general: Quantitative high-throughput screening tests each substance at several concentrations.
Turning to `C=CC(C)(O)CC/C=C(/C)CCC=C(C)C` (centres undefined), the “activity change, negative = cytotoxic” value was -20.8% (inactive). In the case of `CC/C=C/CCO`, the “activity change, negative = cytotoxic” value was -0.112% [at 95 µM] (inactive). The same measure, in the same setting: under `C[C@@H](O)[C@H]1C(=O)N2C(C(=O)O)=C(S[C@@H]3CN[C@H](CNS(N)(=O)=O)C3)[C@H](C)[C@H]12` stands -1.43% (inactive). Take `O=C(NC1CCN(CCc2c[nH]c3ccccc23)CC1)c1ccccc1`: the Potency was 26.6 µM (active). On to `Cc1c(-c2cccnc2)c2ccccc2n1CCCCC(=O)O`, for which the “activity change, negative = cytotoxic” value was 23.2% (inactive). Still for that read-out and setting: under `COc1ccc(C(=O)c2ccc(C)cc2)c(O)c1` stands 6.14% [at 95 µM] (inactive); under `O=C(O)c1cc(C(=O)O)c(C(=O)O)cc1C(=O)O`, -1.34% (inactive). Still for that read-out and setting: in the case of `OCCc1ccncc1` it was 1.53% (inactive); in that of `CC(C)(C(=O)O)c1ccc(C(O)CCCN2CCC(C(O)(c3ccccc3)c3ccccc3)CC2)cc1` (centres undefined), -9.94% (inactive). Consider `C1CCN(CN2CCCCC2)CC1`, for which the “activity change, negative = cytotoxic” value is 3.63% (inactive). The same measure, in the same setting: in the case of `O=C1c2ccccc2C(=O)c2c1ccc(O)c2O` it was -11.9% (inactive). In the case of `CC1=CC(=C(c2ccc(N)cc2)c2ccc(N)cc2)C=CC1=N`, the Potency was 13.3 µM (active). In the case of `O=[N+]([O-])c1ccc(Cl)cc1Cl`, the “activity change, negative = cytotoxic” value was 11.3% (inactive). Same read-out and setting: under `CCCCCCCCCCCCSC#N` stands -4.37% (inactive). For `COc1cc(CNC(=O)CCCC/C=C/C(C)C)ccc1O`, the Potency result was “inactive”. `C/C=C1\[C@H]2C=C(C)C[C@]1(N)c1ccc(=O)[nH]c1C2`: the “activity change, negative = cytotoxic” value was -21.7% (inactive).

On to `Cc1cc(SC2=C(O)C[C@@](CCc3ccc(N)cc3)(C(C)C)OC2=O)c(C(C)(C)C)cc1CO`, for which the “activity change, negative = cytotoxic” value is 1.32% (inactive). Turning to `O=C(OC1C[C@H]2CC[C@@H](C1)[N+]21CCCC1)C(O)(c1ccccc1)c1ccccc1` (some centres undefined), the “activity change, negative = cytotoxic” value is 8.21% (inactive). Regarding `CC(C)C[C@H](NC(=O)[C@H](Cc1ccccc1)NC(=O)c1cnccn1)B(O)O`, the Potency is 18.8 nM (active) and 11.9 nM (active). Consider `CCOCCn1c(N2CCCN(C)CC2)nc2ccccc21`, for which the “activity change, negative = cytotoxic” value was 2.82% (inactive). Turning to `CC/C=C\CCO`, the “activity change, negative = cytotoxic” value was 18.7% (inactive).

On to `CC(=O)c1ccc(Cl)c(Cl)c1Cl`, for which the “activity change, negative = cytotoxic” value is -4.73% (inactive). Still for that read-out and setting: in the case of `C[C@H](CN1CCCC1)C(=O)c1ccc(C(F)(F)F)cc1` it was 3.44% (inactive).

On to `C=CCCC`, for which the “activity change, negative = cytotoxic” value is 0.182% [at 95 µM] (inactive). Consider `CC(=O)Nc1ccccc1O`, for which the “activity change, negative = cytotoxic” value was -5.02% (inactive). As for `O=C(O)CNc1ccccc1`, the “activity change, negative = cytotoxic” value is 13.5% (inactive).

For the compound `CC(C)CC(C)(C)C`, the “activity change, negative = cytotoxic” value was 13.4% [at 95 µM] (inactive). Same read-out and setting: under `O=C1OC(=O)C2CC=CCC12` (centres undefined) stands 8.84% [at 95 µM] (inactive); under `SCCOCCOCCS`, -0.0931% (inactive). Take `S=c1[nH][nH]c(=S)s1`: the “activity change, negative = cytotoxic” value was -23.3% (inactive).

With `CC(C)(C)c1ccc(CCC=O)cc1`, the “activity change, negative = cytotoxic” value was 1.1% (inactive).

For the compound `Cc1nc2sccn2c(=O)c1CCN1CCC(=C(c2ccc(F)cc2)c2ccc(F)cc2)CC1`, the Potency is 29.8 µM (active). On to `O=C(O)c1ccccc1-n1cc(C(=O)O)c(=O)c2cc(Nc3c(F)cc(F)cc3Cl)c(Cl)cc21`, for which the “activity change, negative = cytotoxic” value was 15.9% (inactive). On the same count and under the same terms, in the case of `O=C(O)COCC(=O)O` it was 29.1% [at 95 µM] (inactive).

Regarding `NC(=O)c1ccccc1`, the “activity change, negative = cytotoxic” value was 3.39% [at 95 µM] (inactive). For the compound `Cc1ccc(NC(=O)c2ccc(CN3CCN(C)CC3)cc2)cc1Nc1nccc(-c2cccnc2)n1`, the Potency was 21.1 µM (active). On to `CCC(C)C1N=C(C)C(C)S1` (centres undefined), for which the “activity change, negative = cytotoxic” value was -0.834% (inactive). The same measure, in the same setting: in the case of `CCN(CCCCOC(=O)c1ccc(OC)c(OC)c1)C(C)Cc1ccc(OC)cc1` (centres undefined) it was -27% [at 32.5 µM] (inactive).

Regarding `CCCN(C1CCN(C(=O)C2CCNCC2)CC1)[C@@H]1CCc2ccc(OC)cc2C1`, the Potency is 68.6 µM (active).
